Test results as given in the supplement of paper PMC3334620.
In all, about 33,000 sequences were measured (“E-score (-0.5 to 0.5)”: median about -0.054, highest 2% from about 0.35 on). The sample holds the highest values, similar sequences and a random draw of the others, so the mix is not that of the screen.

These sequences were tested against T1, Stb5 (UniProt P38699) (assay: PBM E-score (8-mer binding enrichment) (E-score (-0.5 to 0.5)); higher = stronger / more preferred TF binding). Details: protein concentration: 200 nM; construct: GST-full length.
T1 sequence: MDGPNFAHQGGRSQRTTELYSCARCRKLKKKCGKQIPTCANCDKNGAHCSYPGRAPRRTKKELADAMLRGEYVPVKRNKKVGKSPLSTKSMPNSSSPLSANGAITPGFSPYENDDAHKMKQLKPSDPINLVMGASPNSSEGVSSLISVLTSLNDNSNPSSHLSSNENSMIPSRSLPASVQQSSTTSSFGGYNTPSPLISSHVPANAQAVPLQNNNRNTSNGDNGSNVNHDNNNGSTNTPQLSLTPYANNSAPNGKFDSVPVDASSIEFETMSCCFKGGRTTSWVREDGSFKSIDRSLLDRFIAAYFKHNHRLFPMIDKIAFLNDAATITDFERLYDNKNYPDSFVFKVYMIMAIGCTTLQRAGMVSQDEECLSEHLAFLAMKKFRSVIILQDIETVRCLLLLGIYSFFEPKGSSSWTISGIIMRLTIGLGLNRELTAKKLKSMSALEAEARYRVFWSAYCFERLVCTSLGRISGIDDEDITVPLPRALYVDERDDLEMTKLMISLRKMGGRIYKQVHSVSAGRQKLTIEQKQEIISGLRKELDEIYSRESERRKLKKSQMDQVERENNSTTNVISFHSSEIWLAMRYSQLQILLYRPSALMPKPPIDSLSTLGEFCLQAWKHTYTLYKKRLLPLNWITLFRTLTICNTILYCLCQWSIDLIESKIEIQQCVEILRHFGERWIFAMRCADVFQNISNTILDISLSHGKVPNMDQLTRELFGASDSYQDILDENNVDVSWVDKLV
How it was run: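 Each ungapped eight-base word and its reverse complement, pooled, received an E-score from the Universal PBM Analysis Suite. Underlying scans, normalised with masliner, recorded fluorescent anti-GST bound to GST-tagged yeast transcription factors. These were applied at about 100-200 nM to universal all-10-mer Agilent arrays double-stranded by primer extension.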

Sequence | PBM E-score
TAGCACTA | -0.246
CGGGCGGC | 0.308
AGGCTCTA | -0.0942
GGTACCGA | 0.286
GAGCAAGC | -0.168
TGTCGGAA | 0.26
ATAGCGCC | 0.361
ATCTCCCC | 0.0718
ACCTTAAT | 0.0412
CCTATGCA | -0.158
GGGATGTA | -0.0169
CCAACACC | 0.119
CAAGTCCG | 0.356
GCCCCGCA | 0.262
CCCTCCGG | 0.122
CCTCCGGA | 0.219
CGTTCCGA | 0.00452
AAGCCCTG | -0.101
CTCGGTGC | 0.148
ATTATACG | 0.173
CCTGATCC | -0.125
ATGCGGGC | 0.087
ACGGGGAG | 0.202

Sequence | PBM E-score
ATACCGTA | 0.259
ACTCGGCA | 0.00054
CAGCAGTC | -0.115
CAGCTGAG | -0.231
CCCGTCGC | 0.25
GGTTTGGA | 0.0254
CATCTAGC | -0.12
GAGAGTGA | -0.349
CCTGCTGA | -0.216
AAGGTGAT | 0.117
GGGGACTA | -0.0234
CATCCGAC | 0.288
ACGCCTAG | -0.0889
CTCCGACC | 0.375
CTGGACTC | -0.169
CGGGCCTA | 0.437
TCACCGCA | 0.305
AGGCAACC | -0.251
CTCTAATA | -0.188
AGCGGGAC | 0.303
CGCAAAGA | 0.016
ACAAAGAG | -0.148
ACGCCCGC | 0.28

Sequence | PBM E-score
ATAGAATA | -0.0414
ATCGGTCC | 0.396
CAGAGTAC | -0.0917
CTCCGACA | 0.366
CGGGGTGA | 0.432
GCCGCAAA | 0.182
AGCGGCCT | 0.377
AGTTGCTG | -0.167
GACCCCGA | 0.377
ATAGAGTG | -0.054
GCGGTGCC | 0.387
AGCGCCGG | 0.376
GCAGACTA | -0.158
AACGGCAG | 0.107
CTCCCTAC | -0.0607
CAATAGCC | 0.0314
ACCGCCCT | 0.268
CTCCGCTA | 0.349
CCGATCGG | 0.413
GTCGGTGA | 0.374
AATGGTTC | 0.00524
ACCTTTGC | -0.0619
ACCGTCTC | 0.0885

Sequence | PBM E-score
CGTGTACA | -0.00441
TACGCCGA | 0.299
GTTGCAAC | 0.183
CCGGGTTC | 0.24
AGCCCCGG | 0.404
ACGGGCAT | 0.363
ACTCTGTG | -0.0679
ACGCAGAG | -0.218
CATTACCG | 0.205
AATTGATG | 0.0383
AACGACGT | -0.0504
GCGGTGAC | 0.358
GAATCCTC | -0.239
TAGGTCCA | -0.0733
ATGTCGGA | 0.303
CCCGCGGC | 0.333
GGTCGGAA | 0.251
AACGGTGA | 0.355
CTAATCAC | 0.189
CTCCGAGA | 0.187
GAGCCAGC | 0.00015
TCACCCGA | 0.089
ATAGCACC | 0.396

Sequence | PBM E-score
CAACCCCA | -0.221
AACCCGCC | 0.276
CGGCCATC | 0.157
CCATCTAA | -0.192
AAAGCCGC | 0.365
AGGCTCTC | -0.369
AAGGCGGA | 0.292
GTCCCGAA | 0.121
CGCTCTAC | -0.0196
CTAAGAAC | 0.00444
CAAGGCTG | -0.26
AACCGCGA | 0.272
ATCTCCAC | 0.0569
AAACCCCC | 0.263
TACTCCGA | 0.234
GTCTTAAA | 0.179
ATCCTTTC | -0.195
TACACCGA | 0.414
CAATTGTC | -0.0888
GAGCGGAA | 0.308
ATCGGATA | 0.19
